From ChEMBL document CHEMBL3988442, “University of Dundee, Small-Polar-MMV Screening Library” (2021) come the findings set out here.

What all share (design): scale not given: direction of the effect not stated beside the values
The target of assay [1] is Protein translocase subunit SecA (Escherichia coli (strain K12)) (UniProt P10408). Put plainly: Assay to Identify E. coli SecA ATPase Inhibitors. The assay is classed as functional. Conditions: 30 µM.
The target of assay [2] is T1, Ubiquitin-activating enzyme e1, putative (Leishmania donovani (strain BPK282A1)) (UniProt E9BSI1).
T1 sequence (whole entry): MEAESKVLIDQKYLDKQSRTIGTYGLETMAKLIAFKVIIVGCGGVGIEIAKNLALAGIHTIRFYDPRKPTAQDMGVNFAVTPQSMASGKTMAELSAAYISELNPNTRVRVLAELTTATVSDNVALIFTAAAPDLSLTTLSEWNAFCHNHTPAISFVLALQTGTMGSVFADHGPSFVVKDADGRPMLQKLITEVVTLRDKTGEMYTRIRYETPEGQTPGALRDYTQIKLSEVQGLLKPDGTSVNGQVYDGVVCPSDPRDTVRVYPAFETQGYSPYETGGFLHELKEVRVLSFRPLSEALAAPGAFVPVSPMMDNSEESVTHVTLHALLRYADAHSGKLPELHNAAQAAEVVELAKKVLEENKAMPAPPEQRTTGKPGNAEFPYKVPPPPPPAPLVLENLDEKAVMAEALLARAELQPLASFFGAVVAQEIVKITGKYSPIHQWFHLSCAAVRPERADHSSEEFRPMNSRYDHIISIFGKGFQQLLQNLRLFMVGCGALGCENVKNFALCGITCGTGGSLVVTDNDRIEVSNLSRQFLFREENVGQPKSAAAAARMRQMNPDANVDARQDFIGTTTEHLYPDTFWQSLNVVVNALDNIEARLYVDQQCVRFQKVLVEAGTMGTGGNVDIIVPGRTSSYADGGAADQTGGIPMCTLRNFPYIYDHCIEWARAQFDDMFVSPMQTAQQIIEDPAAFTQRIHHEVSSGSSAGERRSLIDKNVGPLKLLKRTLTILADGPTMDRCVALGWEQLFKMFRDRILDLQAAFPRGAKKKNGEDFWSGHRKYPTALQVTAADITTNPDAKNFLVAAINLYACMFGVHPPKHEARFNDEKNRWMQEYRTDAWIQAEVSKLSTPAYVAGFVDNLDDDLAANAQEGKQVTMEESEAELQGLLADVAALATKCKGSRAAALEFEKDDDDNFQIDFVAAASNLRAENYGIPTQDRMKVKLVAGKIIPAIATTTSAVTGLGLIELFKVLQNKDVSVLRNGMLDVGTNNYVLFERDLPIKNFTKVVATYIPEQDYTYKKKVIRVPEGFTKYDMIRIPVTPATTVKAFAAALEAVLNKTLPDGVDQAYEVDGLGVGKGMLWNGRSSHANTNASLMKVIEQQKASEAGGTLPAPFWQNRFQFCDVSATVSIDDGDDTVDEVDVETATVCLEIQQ
Put plainly: Leishmania donovani Ubiquitin Activating Enzyme (LdE1). The assay is classed as functional. Conditions: 30 µM.

Assay [3] addresses AMP-activated protein kinase, AMPK (Homo sapiens) (UniProt P54646+O43741+P54619+Q9UGJ0+Q9Y478+Q13131+Q9UGI9). The experiment in a line: AMP-dependent Kinase enzyme assay. An in vitro enzyme assay that detects ADP turnover that is directly proportional to AMPK activity. This uses naive AMPK that is activated during the assay with MK-8722. The assay is classed as functional. The note with it: 30 µM.

In assay [4] the target is Sialic acid-binding Ig-like lectin 9 (Homo sapiens) (UniProt Q9Y336). The experiment in a line: Hs-Siglec9 ALPHAscreen SOP 20170721. Conditions: 10 µM.
The next assay deals with Trypanosoma cruzi. Put plainly: Trypanosoma cruzi phosphomannomutase and mannose-1-phosphate guanylyltransferase assay. The assay is classed as functional. Conditions: 10 µM.
The target in assay [5] is T2, Arginase-2, mitochondrial (Homo sapiens) (UniProt P78540).
T2 sequence (whole entry): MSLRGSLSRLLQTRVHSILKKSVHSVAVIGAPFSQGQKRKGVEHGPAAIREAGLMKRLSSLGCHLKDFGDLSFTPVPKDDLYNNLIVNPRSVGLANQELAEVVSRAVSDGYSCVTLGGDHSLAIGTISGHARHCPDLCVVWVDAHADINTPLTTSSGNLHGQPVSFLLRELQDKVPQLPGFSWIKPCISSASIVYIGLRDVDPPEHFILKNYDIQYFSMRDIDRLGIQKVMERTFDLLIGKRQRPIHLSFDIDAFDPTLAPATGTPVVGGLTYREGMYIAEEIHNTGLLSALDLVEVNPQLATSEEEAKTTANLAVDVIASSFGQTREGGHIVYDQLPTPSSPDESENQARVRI
The experiment in a line: in vitro enzyme assay to detect the production of urea directly proportional to the activity of Arginase II. Also: in the data most compounds retested in dose-response had high values. The assay is classed as functional. Conditions: 33.3 µM.

The target in assay [6] is T3, Proteasome subunit beta (Trypanosoma cruzi) (UniProt O96673).
T3 sequence (whole entry): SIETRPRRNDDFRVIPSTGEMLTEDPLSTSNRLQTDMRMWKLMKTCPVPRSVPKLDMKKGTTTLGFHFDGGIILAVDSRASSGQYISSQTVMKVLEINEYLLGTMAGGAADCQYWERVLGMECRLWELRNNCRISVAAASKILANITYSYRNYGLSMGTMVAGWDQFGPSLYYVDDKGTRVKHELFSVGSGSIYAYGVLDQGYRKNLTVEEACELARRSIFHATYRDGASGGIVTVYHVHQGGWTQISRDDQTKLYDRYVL
Put plainly: Trypanosoma cruzi proteasome chymotrypsin-like activity (TcProtChymo) assay. Also: in the data most compounds retested in dose-response had high values. The assay is classed as functional. The note with it: 9.37 µM.

The species entered for another assay is Homo sapiens. The experiment in a line: To identify inhibition of the IFN signalling (Jak-Stat) pathway via expression of an eGFP reporter gene under the control of an IFN-stimulated response element (ISRE) containing MxA promoter. The assay is classed as functional. The note with it: 30 µM.
Assay [7] concerns the target T4, Tyrosyl-tRNA synthetase, putative (Trypanosoma cruzi (strain CL Brener)) (UniProt Q4DSP6).
T4 sequence (whole entry): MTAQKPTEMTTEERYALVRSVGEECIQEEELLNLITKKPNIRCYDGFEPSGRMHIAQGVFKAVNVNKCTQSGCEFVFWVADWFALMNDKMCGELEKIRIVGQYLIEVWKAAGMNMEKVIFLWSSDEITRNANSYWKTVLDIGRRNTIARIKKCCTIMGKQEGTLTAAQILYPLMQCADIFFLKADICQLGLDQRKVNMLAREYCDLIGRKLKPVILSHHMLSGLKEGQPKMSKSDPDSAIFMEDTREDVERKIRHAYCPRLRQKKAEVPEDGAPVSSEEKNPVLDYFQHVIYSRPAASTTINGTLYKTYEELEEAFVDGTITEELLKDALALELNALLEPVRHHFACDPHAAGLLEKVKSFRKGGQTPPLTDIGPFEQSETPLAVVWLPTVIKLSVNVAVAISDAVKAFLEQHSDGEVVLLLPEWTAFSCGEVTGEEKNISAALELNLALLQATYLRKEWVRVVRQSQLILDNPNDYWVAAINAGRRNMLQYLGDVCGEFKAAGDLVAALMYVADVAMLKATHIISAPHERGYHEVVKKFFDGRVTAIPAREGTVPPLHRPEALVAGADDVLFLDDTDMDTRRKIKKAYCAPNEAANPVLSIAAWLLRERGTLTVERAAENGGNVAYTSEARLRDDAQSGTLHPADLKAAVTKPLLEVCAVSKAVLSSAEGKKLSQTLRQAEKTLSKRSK
Put plainly: Trypanosoma cruzi tyrosyl tRNA synthetase (TcYRS) _High Tyrosine SOP. Also: in the data most compounds retested in dose-response had high values. The note with it: 30 µM. The assay is classed as functional.

Assay [8] has as its target T4, Tyrosyl-tRNA synthetase, putative (Trypanosoma cruzi (strain CL Brener)). Put plainly: Trypanosoma cruzi tyrosyl tRNA synthetase (TcYRS) SOP. The assay is classed as functional. Conditions: 30 µM.
The target of assay [9] is Chromo domain-containing protein 1 (Saccharomyces cerevisiae (strain ATCC 204508 / S288c) (Baker's yeast)) (UniProt P32657). The experiment in a line: ScCHD-1 Enzyme Inhibition Assay. Also: in the data most compounds retested in dose-response had high values. The note with it: 30 µM. The assay is classed as functional.

SMILES strings stand for the structures. For some of these results: Measured potencies and affinities stand elsewhere.

Sequence of Chromo domain-containing protein 1 (Saccharomyces cerevisiae (strain ATCC 204508 / S288c) (Baker's yeast)) (P32657 whole entry, the tested form may be a part): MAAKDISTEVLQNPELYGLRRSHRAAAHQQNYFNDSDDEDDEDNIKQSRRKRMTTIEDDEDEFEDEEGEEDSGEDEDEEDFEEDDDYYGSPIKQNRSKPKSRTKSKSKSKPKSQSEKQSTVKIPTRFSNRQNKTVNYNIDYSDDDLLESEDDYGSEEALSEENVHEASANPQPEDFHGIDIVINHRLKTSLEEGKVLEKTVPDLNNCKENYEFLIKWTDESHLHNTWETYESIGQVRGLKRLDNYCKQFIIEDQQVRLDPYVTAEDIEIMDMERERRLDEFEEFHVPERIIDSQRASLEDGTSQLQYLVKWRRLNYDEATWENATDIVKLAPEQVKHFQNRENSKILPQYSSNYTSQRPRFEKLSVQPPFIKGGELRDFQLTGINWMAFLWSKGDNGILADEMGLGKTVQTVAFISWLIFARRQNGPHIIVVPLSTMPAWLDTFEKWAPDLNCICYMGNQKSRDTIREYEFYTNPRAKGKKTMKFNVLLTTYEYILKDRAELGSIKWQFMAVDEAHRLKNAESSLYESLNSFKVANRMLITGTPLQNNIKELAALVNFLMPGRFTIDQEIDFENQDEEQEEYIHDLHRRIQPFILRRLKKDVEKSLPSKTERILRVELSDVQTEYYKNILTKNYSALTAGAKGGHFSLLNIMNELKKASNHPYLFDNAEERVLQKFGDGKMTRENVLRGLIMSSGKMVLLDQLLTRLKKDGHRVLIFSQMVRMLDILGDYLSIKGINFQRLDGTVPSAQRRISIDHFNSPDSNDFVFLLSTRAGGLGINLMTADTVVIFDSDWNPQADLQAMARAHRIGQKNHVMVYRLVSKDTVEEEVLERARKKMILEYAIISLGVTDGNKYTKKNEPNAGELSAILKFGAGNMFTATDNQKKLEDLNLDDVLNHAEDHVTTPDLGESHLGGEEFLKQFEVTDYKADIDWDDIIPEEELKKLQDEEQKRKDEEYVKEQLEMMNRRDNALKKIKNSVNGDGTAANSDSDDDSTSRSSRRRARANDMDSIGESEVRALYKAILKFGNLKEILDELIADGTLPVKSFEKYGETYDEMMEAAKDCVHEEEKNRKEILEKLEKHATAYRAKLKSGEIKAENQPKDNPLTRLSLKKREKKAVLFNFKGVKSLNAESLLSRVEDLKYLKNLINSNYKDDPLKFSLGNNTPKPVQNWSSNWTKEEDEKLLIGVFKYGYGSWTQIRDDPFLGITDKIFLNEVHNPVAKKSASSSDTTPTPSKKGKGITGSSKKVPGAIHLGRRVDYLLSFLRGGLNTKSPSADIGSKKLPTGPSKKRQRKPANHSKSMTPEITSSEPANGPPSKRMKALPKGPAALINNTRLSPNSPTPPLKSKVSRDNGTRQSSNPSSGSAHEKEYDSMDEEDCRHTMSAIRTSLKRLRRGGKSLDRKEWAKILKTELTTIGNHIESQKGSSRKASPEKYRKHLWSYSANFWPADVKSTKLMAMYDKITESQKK
Sequence of Protein translocase subunit SecA (Escherichia coli (strain K12)) (P10408 whole entry): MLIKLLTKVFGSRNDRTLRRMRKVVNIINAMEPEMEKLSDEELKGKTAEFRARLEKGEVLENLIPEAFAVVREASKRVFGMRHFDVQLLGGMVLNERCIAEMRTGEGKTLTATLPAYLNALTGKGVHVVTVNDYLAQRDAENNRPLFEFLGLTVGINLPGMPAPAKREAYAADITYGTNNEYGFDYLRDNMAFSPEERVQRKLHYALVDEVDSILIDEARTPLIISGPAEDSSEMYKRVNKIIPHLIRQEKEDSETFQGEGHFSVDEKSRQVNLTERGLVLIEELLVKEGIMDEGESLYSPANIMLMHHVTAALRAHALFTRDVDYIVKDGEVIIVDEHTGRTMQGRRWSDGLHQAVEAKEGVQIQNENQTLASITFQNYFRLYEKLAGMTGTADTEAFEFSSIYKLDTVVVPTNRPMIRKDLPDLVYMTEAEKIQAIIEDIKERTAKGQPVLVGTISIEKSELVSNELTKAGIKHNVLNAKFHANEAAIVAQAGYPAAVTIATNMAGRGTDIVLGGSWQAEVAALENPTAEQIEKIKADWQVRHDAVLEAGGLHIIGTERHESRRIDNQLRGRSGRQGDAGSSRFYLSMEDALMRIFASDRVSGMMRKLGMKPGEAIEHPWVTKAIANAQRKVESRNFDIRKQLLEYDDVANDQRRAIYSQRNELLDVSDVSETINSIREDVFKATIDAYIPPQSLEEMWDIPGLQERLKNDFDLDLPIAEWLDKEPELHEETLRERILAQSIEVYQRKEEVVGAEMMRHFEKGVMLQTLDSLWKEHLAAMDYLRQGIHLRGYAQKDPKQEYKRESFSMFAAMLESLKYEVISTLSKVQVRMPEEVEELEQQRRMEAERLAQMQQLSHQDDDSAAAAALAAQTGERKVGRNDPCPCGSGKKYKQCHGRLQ
Sequence of Sialic acid-binding Ig-like lectin 9 (Homo sapiens) (Q9Y336 whole entry): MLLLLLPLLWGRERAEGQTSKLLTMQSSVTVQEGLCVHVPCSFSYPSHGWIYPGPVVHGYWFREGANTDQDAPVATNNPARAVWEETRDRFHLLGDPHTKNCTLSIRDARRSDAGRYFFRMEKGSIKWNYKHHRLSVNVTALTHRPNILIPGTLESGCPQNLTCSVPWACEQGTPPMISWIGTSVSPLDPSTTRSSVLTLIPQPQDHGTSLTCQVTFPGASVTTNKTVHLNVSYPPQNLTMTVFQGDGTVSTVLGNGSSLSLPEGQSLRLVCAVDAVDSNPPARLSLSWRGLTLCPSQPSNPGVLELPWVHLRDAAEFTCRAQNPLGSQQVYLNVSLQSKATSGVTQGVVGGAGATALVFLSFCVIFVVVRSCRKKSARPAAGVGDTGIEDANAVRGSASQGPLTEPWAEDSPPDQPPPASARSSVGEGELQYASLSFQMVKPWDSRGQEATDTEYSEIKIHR

With `CN1CCN(Cc2cccnc2)C2(CCN(c3ncc(F)cn3)C2)C1=O` (stereo unspecified), the Percent Effect in assay [1] is -4.27%; in assay [2], 5.2%; in assay [3], 2.79%; in assay [4], 8.1%; in the assay with Trypanosoma cruzi, -0.885%; in assay [5], -13.8%. Also, the Percent Effect is 2.33% in assay [6]; -4.32% in the assay filed under Homo sapiens; 4.3% in assay [7]; 8.64% in assay [8]; -0.489% in assay [9].

For the compound `COc1ccc(NC(C)C(=O)NCCc2cccs2)cc1F` (stereo unspecified), the Percent Effect in assay [1] was -7.72%; in assay [2] it was -2.74%; in assay [3], -49.8%; in assay [4], 6.34%; in the assay with Trypanosoma cruzi, -3.92%; in assay [5], 0%. Also, the Percent Effect is 15.3% in assay [6]; 14.2% in the assay listed under Homo sapiens; -1.07% in assay [7]; -5% in assay [8]; -3.93% in assay [9].

Consider `CN(Cc1nc(-c2ccco2)no1)C1CCCN(c2cccnn2)C1` (stereo unspecified), for which the Percent Effect is -1.52% in [1]; 20.2% in assay [2]; -5.85% in assay [3]; -5.93% in [4]; 2.17% in the assay on Trypanosoma cruzi; 1.14% in assay [5]. The Percent Effect in assay [6] was 16.1%; in the assay listed under Homo sapiens, 11.9%; in assay [7], 6.4%; in [8], 21.5%; in assay [9], -10.1%.

For the compound `CC(C)NC(=O)N1CCC(n2ccc(C(F)(F)F)n2)CC1`, the Percent Effect in assay [1] was -6.7%; in assay [2], 5.48%; in [3], -3.52%; in [4], -4.66%; with Trypanosoma cruzi, -2.74%; in [5], -0.909%. The Percent Effect in assay [6] is 5.32%; in the assay listed under Homo sapiens it was -13.8%; in assay [7], 0%; in assay [8] it was 7.5%; in [9], -2.82%.

Consider `Cn1ccnc1CN1CCC2(COCCN(Cc3ccsc3)C2)C1` (stereo unspecified), for which the Percent Effect is -3.36% in assay [1]; 13% in assay [2]; -5.28% in assay [3]; 12.1% in [4]; 6% in the assay on Trypanosoma cruzi; -11% in assay [5]. For the same compound, the Percent Effect in [6] is 12.2%; in the assay filed under Homo sapiens, -9.92%; in [7], 9.68%; in assay [8], 21%; in [9] it was -6.67%.

On to `CCC(=O)N1CCC(c2nnc(Cn3cccn3)n2C2CC2)CC1`, for which the Percent Effect in assay [1] was -5.96%; in assay [2], 18.1%; in assay [3] it was -4.09%; in [4], 12.6%; in the assay with Trypanosoma cruzi, 2.23%; in assay [5], -0.442%. The Percent Effect in assay [6] is 8.07%; in the assay listed under Homo sapiens it was -1.41%; in assay [7] it was 4.21%; in [8] it was 12.8%; in [9], -0.227%.

With `CCn1c(C)nnc1CN(C)C1CCN(CCc2ccncc2)C1` (stereo unspecified), the Percent Effect in [1] was -2.2%; in [2], 20.8%; in assay [3] it was -0.899%; in assay [4], 1.88%; with Trypanosoma cruzi it was 1.47%; in assay [5] it was -3.16%. Besides, the Percent Effect in [6] is 9.62%; in the assay listed under Homo sapiens it was 13.3%; in [7] it was 11.4%; in assay [8], 30.6%; in assay [9] it was -19.1%.

Take `Cc1cc(C(=O)N2CCN(C(=O)Cc3ccccn3)CC2)c(C)s1`: the Percent Effect in assay [1] was -3.63%; in [2], 6.33%; in assay [3], 1.98%; in assay [4], -0.00439%; in the assay on Trypanosoma cruzi it was -1.54%; in [5], -11%. Also, the Percent Effect in assay [6] was 4.8%; in the assay listed under Homo sapiens it was -10.2%; in assay [7], 7.29%; in assay [8], 7.59%; in assay [9], 5.75%.

`COC(=O)c1ccc(N2CCN(C(=O)c3cc(C)on3)C(C)C2)cc1` (stereo unspecified): the Percent Effect in [1] is -1.64%; in assay [2], 12.7%; in assay [3], 13.9%; in assay [4] it was 10.2%; with Trypanosoma cruzi, -3.87%; in assay [5], 0.76%. Further, the Percent Effect in assay [6] is 9.42%; in the assay filed under Homo sapiens it was 7.47%; in [7], -2.46%; in assay [8], 3.8%; in assay [9] it was -6.13%.

As to `O=C(NCCCn1cccn1)C1(c2ccc(F)cc2)CC1`, the Percent Effect in [1] amounted to 0.73%; in assay [2], 16.4%; in assay [3], 0.361%; in [4] it was 3.37%; with Trypanosoma cruzi, 3.72%; in assay [5], 10.4%. The Percent Effect in assay [6] was 8.87%; in the assay filed under Homo sapiens it was -5.73%; in assay [7], 6.45%; in assay [8], 12.5%; in assay [9], -4.26%.

For the compound `CC(=O)N1CCOC(c2cc(N3CC(O)C3)nc(C)n2)C1` (stereo unspecified), the Percent Effect in [1] is -3.22%; in assay [2], 5.33%; in assay [3], 11%; in assay [4], -2.94%; with Trypanosoma cruzi, 0.394%; in assay [5], 2.1%. Further, the Percent Effect was 11.2% in [6]; 0.425% in the assay filed under Homo sapiens; 5.32% in assay [7]; 16.7% in assay [8]; -2.41% in [9].
